The results in this text go back to ChEMBL document CHEMBL3988442, “University of Dundee, Small-Polar-MMV Screening Library” (2021).

Molecules are shown by their SMILES. For some assays here: Results with a measured potency or affinity are listed apart.

Common to all, as to parameters: scale not given: direction of the effect not stated beside the values
Assay [1] deals with Protein translocase subunit SecA (Escherichia coli (strain K12)) (UniProt P10408). As to the kind of experiment: Assay to Identify E. coli SecA ATPase Inhibitors. In kind it is functional. The note with it: 30 µM.
Sequence of Protein translocase subunit SecA (Escherichia coli (strain K12)) (P10408 whole entry): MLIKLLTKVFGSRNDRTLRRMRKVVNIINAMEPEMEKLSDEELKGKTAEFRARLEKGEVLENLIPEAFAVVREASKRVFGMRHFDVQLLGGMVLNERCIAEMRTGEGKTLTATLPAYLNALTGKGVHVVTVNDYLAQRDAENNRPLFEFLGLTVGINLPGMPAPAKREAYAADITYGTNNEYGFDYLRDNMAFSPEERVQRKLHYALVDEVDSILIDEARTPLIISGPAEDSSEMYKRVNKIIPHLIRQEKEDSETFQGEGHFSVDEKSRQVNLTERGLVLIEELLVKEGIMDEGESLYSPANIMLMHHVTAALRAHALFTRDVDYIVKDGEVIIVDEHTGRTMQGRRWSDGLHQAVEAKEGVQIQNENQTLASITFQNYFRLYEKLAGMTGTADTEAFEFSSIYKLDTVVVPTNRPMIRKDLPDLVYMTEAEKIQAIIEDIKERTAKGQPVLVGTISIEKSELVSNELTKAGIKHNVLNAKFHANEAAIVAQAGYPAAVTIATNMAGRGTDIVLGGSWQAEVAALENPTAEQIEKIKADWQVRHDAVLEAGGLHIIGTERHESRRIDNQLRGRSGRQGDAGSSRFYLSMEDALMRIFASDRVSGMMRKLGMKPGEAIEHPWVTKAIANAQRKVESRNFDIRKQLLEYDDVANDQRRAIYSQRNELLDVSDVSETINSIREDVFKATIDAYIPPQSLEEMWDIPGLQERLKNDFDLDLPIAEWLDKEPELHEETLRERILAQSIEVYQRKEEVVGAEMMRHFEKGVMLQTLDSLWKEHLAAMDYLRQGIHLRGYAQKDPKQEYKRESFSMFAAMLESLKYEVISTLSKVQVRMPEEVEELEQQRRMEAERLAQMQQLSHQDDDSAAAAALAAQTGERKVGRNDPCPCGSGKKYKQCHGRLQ
For assay [2], the target named is T1, Ubiquitin-activating enzyme e1, putative (Leishmania donovani (strain BPK282A1)) (UniProt E9BSI1).
T1 sequence (whole entry): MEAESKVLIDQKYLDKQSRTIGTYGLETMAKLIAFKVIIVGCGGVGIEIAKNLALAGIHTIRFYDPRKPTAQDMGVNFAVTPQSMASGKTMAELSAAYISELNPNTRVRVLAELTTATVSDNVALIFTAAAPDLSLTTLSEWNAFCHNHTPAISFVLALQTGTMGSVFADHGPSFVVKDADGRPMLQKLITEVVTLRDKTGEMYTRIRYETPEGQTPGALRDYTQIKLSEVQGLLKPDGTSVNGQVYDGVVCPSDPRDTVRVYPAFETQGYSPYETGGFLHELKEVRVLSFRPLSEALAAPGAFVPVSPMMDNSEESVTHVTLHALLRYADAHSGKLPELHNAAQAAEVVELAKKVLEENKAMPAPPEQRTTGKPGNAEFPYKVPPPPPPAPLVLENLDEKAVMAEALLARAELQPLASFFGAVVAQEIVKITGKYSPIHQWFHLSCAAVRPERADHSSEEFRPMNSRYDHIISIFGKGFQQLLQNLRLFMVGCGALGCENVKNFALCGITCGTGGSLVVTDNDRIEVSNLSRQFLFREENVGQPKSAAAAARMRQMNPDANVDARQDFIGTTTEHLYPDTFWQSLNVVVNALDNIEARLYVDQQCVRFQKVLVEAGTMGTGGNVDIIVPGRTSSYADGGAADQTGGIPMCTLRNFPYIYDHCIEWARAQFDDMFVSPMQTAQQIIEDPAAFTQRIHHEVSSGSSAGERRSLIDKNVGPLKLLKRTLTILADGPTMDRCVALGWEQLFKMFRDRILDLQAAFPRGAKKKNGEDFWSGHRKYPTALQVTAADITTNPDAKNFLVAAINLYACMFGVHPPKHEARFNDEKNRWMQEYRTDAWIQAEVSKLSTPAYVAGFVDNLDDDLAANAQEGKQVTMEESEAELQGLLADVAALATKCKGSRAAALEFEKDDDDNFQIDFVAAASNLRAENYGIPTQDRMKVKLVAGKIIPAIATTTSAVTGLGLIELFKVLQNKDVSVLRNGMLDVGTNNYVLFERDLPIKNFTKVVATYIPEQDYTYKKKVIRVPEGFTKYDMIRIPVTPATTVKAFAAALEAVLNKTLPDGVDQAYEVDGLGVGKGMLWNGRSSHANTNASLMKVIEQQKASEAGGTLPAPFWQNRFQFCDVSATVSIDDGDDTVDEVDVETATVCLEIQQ
As to the kind of experiment: Leishmania donovani Ubiquitin Activating Enzyme (LdE1). In kind it is functional. The note with it: 30 µM.

Assay [3] has as its target Sialic acid-binding Ig-like lectin 9 (Homo sapiens) (UniProt Q9Y336). As to the kind of experiment: Hs-Siglec9 ALPHAscreen SOP 20170721. The note with it: 10 µM. Background: Alpha assays give light when donor and acceptor beads are brought close together.
In the next assay the test system is Trypanosoma cruzi. Nature of the assay: Trypanosoma cruzi phosphomannomutase and mannose-1-phosphate guanylyltransferase assay. It counts as functional. The note with it: 10 µM.
Assay [4] addresses T2, Arginase-2, mitochondrial (Homo sapiens) (UniProt P78540).
T2 sequence (whole entry): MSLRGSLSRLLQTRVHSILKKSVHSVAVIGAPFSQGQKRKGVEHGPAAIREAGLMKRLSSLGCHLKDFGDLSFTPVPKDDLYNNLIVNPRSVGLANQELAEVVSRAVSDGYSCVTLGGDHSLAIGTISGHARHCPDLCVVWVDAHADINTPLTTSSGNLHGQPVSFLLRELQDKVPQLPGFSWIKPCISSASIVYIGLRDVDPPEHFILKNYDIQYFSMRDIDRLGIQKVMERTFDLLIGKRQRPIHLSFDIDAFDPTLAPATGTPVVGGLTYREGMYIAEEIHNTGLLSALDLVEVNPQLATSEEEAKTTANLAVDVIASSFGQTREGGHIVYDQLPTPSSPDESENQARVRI
Nature of the assay: in vitro enzyme assay to detect the production of urea directly proportional to the activity of Arginase II. Note: in the data most compounds retested in dose-response had high values. Conditions: 33.3 µM. In kind it is functional.

Assay [5] concerns the target T3, Proteasome subunit beta (Trypanosoma cruzi) (UniProt O96673).
T3 sequence (whole entry): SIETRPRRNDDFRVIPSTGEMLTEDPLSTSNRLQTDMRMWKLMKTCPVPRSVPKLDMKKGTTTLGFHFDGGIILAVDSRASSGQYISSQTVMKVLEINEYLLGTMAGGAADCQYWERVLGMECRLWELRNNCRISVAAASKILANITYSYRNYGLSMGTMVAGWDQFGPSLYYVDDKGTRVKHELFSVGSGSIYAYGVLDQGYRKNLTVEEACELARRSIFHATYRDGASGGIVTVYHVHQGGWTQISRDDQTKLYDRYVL
Nature of the assay: Trypanosoma cruzi proteasome chymotrypsin-like activity (TcProtChymo) assay. Note: in the data most compounds retested in dose-response had high values. It counts as functional. The note with it: 9.37 µM.

For a further assay, the species on record is Homo sapiens. As to the kind of experiment: To identify inhibition of the IFN signalling (Jak-Stat) pathway via expression of an eGFP reporter gene under the control of an IFN-stimulated response element (ISRE) containing MxA promoter. The note with it: 30 µM. It counts as functional. Background: In a reporter assay the amount or activity of a reporter protein is the signal.

The target of assay [6] is T4, Tyrosyl-tRNA synthetase, putative (Trypanosoma cruzi (strain CL Brener)) (UniProt Q4DSP6).
T4 sequence (whole entry): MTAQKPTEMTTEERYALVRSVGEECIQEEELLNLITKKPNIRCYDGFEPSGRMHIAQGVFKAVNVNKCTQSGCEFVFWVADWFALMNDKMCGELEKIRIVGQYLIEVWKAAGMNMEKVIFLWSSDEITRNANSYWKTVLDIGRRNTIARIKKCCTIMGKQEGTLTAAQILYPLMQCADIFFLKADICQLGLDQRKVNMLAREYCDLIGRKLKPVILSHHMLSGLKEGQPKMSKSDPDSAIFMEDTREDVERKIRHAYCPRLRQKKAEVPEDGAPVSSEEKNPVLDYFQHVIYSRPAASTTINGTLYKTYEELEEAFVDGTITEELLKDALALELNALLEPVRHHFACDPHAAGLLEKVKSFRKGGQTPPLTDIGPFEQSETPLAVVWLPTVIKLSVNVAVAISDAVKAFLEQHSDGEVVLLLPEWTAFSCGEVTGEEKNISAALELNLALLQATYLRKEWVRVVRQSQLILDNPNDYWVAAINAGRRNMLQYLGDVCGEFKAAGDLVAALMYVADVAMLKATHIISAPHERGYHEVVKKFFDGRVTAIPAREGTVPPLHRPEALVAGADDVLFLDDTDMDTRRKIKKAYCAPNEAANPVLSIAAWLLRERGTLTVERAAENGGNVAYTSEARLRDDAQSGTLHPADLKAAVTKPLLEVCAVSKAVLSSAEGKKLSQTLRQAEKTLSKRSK
As to the kind of experiment: Trypanosoma cruzi tyrosyl tRNA synthetase (TcYRS) _High Tyrosine SOP. Note: in the data most compounds retested in dose-response had high values. In kind it is functional. Conditions: 30 µM.

The target in assay [7] is T4, Tyrosyl-tRNA synthetase, putative (Trypanosoma cruzi (strain CL Brener)). As to the kind of experiment: Trypanosoma cruzi tyrosyl tRNA synthetase (TcYRS) SOP. The note with it: 30 µM. In kind it is functional.
In assay [8] the target is Chromo domain-containing protein 1 (Saccharomyces cerevisiae (strain ATCC 204508 / S288c) (Baker's yeast)) (UniProt P32657). As to the kind of experiment: ScCHD-1 Enzyme Inhibition Assay. Note: in the data most compounds retested in dose-response had high values. It counts as functional. The note with it: 30 µM.
Sequence of Chromo domain-containing protein 1 (Saccharomyces cerevisiae (strain ATCC 204508 / S288c) (Baker's yeast)) (P32657 whole entry, the tested form may be a part): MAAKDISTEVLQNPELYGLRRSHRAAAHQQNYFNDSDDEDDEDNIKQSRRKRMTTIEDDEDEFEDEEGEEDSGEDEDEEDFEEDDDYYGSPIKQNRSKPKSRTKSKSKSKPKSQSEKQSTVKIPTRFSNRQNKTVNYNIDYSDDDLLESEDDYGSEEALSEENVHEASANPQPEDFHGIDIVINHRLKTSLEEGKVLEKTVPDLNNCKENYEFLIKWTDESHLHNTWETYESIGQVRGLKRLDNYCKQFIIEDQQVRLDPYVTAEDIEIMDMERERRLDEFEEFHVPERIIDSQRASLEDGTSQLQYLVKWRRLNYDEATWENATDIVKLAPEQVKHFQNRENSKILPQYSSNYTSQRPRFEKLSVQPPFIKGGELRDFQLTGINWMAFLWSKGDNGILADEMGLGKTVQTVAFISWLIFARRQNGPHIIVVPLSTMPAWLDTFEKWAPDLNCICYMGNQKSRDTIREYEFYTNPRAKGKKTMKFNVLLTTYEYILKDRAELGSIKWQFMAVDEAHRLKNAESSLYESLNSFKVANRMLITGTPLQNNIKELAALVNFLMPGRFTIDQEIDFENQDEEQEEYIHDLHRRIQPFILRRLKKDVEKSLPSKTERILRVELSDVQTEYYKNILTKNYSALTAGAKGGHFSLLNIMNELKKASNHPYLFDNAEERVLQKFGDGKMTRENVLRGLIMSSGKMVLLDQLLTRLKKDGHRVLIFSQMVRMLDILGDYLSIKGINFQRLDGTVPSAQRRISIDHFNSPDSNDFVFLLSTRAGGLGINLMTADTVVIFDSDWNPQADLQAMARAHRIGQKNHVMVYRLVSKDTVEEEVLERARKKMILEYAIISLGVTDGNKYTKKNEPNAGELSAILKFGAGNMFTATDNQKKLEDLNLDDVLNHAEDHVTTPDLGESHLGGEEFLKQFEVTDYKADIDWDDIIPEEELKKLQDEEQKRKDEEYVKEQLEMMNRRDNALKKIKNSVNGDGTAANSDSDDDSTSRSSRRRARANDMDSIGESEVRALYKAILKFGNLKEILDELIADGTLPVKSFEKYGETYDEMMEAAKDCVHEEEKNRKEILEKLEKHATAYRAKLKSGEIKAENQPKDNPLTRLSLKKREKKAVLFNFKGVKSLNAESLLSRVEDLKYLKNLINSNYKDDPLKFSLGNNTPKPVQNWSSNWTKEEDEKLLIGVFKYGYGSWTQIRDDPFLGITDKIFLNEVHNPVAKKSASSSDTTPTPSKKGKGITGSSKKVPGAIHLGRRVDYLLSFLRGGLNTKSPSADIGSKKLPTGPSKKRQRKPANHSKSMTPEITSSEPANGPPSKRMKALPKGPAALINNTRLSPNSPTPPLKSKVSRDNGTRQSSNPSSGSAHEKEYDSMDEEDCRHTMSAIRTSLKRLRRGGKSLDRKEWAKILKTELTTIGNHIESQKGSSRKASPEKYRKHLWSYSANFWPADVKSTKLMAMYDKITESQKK

Sequence of Sialic acid-binding Ig-like lectin 9 (Homo sapiens) (Q9Y336 whole entry): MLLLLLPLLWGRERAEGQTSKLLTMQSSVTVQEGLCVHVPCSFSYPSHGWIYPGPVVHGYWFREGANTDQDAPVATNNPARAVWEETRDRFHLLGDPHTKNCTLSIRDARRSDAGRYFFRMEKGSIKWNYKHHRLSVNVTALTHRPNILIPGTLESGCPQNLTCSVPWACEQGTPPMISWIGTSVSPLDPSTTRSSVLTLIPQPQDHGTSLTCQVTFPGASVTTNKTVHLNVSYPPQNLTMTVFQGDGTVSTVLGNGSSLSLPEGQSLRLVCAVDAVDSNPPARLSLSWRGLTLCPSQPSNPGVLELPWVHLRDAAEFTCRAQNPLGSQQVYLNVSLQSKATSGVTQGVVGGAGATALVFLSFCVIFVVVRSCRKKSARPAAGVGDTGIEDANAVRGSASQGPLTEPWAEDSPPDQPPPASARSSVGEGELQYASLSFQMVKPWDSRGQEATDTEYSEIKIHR

With `c1cncc(N2CCOCC3(CCCN(c4nncs4)C3)C2)c1` (stereo not given), the Percent Effect is -4.46% in assay [1]; -3.9% in assay [2]; -2.68% in assay [3]; -1.27% in the assay with Trypanosoma cruzi; -2.02% in assay [4]; 7.33% in [5]. Further, the Percent Effect in the assay filed under Homo sapiens stood at 2.84%; in assay [6], 2.63%; in assay [7], 7.69%; in assay [8], 3.64%.

In the case of `COCCC(=O)N1CCn2c(COCC3CC3)cnc2C1C` (stereo not given), the Percent Effect in [1] is -9.04%; in assay [2], 1.3%; in assay [3], 6.82%; in the assay with Trypanosoma cruzi it was -3.6%; in assay [4], -3.24%; in assay [5] it was 4.33%. In addition, the Percent Effect in the assay listed under Homo sapiens is -4.92%; in assay [6], 0.526%; in [7], 5.13%; in [8] it was -2.88%.

In the case of `Cc1ccc([C@@H]2CN(C(=O)c3cccnn3)C[C@H]2NC(=O)C2CC2)cc1`, the Percent Effect in assay [1] was -10.6%; in [2], 5.41%; in assay [3], 16.9%; with Trypanosoma cruzi, 4.17%; in assay [4], 4.54%; in assay [5], 13.2%. The Percent Effect in the assay filed under Homo sapiens was 3.04%; in assay [6], 5.85%; in [7] it was 19.5%; in assay [8], -1.62%.

Consider `Cc1c(F)cc(C(=O)O)cc1S(=O)(=O)Nc1ccc2c(c1)OCCO2`, for which the Percent Effect in assay [1] was -4.72%; in assay [2] it was 5.13%; in assay [3], 0.878%; with Trypanosoma cruzi, 7.42%; in [4], -4.51%; in [5] it was 2.82%. In addition, the Percent Effect in the assay filed under Homo sapiens is -3.86%; in assay [6], -5.26%; in assay [7], 1.21%; in [8] it was -2.48%.

As to `O=C1CCCN1Cc1nnc2n1CCN(Cc1ccoc1)CC2`, the Percent Effect in [1] is -6.7%; in assay [2] it was 9.09%; in [3], -2.11%; in the assay with Trypanosoma cruzi, -3.94%; in [4] it was 1.83%; in [5], 0.601%. Further, the Percent Effect in the assay filed under Homo sapiens is 26.1%; in assay [6], -1.93%; in assay [7], -2.5%; in assay [8] it was -3.88%.

Take `c1nc2n(n1)CC(NCc1csc(-c3ccsc3)n1)CC2` (stereo not given): the Percent Effect in assay [1] is -1.39%; in assay [2], 7.69%; in assay [3], -4.25%; with Trypanosoma cruzi it was 1.97%; in assay [4] it was 9.43%; in assay [5] it was 2.3%. In addition, the Percent Effect was 6.22% in the assay filed under Homo sapiens, 9.09% in assay [6], 20.5% in [7] and -0.275% in assay [8].

With `Cc1nc(C)n(CC2CN(CCOCC(F)(F)F)CCO2)n1` (stereo not given), the Percent Effect in assay [1] was -1.11%; in assay [2], 0%; in [3] it was 2.9%; in the assay on Trypanosoma cruzi it was 0.602%; in assay [4], 2.22%; in assay [5] it was 0.594%. Moreover, the Percent Effect in the assay listed under Homo sapiens was 6.11%; in [6], -1.58%; in assay [7] it was 2.56%; in assay [8] it was -2.07%.

Take `Cc1cccc(CN2CCC3(CCN(Cc4ccccn4)C3)C2=O)c1` (stereo not given): the Percent Effect in [1] was -10.9%; in assay [2], 6.49%; in assay [3], 0.239%; in the assay on Trypanosoma cruzi, -2.81%; in assay [4] it was 3.65%; in assay [5] it was 6.95%. For the same compound, the Percent Effect in the assay listed under Homo sapiens is 19%; in assay [6], -0.966%; in assay [7], 0%; in assay [8], -12.5%.

In the case of `CN1[C@H](CN2CCCC2)C[C@@H]2CN(C(=O)Cc3cccs3)CC[C@@H]21`, the Percent Effect in assay [1] was -2.98%; in assay [2], 16.9%; in assay [3], -1.33%; in the assay with Trypanosoma cruzi, -3.56%; in [4], 0%; in assay [5], 5.75%. Also, the Percent Effect in the assay listed under Homo sapiens is 2.07%; in [6], 7.73%; in assay [7] it was 2.5%; in assay [8], -11.2%.

With `CN(C)c1ccccc1C(=O)N1C[C@@H](CN2CCOCC2)[C@@H](CO)C1`, the Percent Effect is -7.18% in assay [1]; 5.41% in assay [2]; 5.57% in assay [3]; 6.69% in the assay on Trypanosoma cruzi; -0.35% in [4]; 18.3% in assay [5]. The Percent Effect in the assay listed under Homo sapiens was 22.3%; in [6] it was 7.98%; in assay [7] it was 19.5%; in assay [8], -2.44%.

For the compound `CN(C)[C@@H]1CN(Cc2ccoc2)C[C@@H]2CCCO[C@@H]21`, the Percent Effect in [1] was 0.454%; in assay [2] it was -11.7%; in assay [3], 0.192%; in the assay with Trypanosoma cruzi it was -1.46%; in assay [4], -1.62%; in assay [5], 5.74%. Further, the Percent Effect in the assay filed under Homo sapiens was -2.15%; in assay [6] it was 0.526%; in assay [7], -2.56%; in assay [8] it was -1.39%.
